# Screens as filed in PubChem BioAssay.
# HT1080NT lethal = kills 2HG-producing HT-1080-NT fibrosarcoma cells; Potency, µM (highest dose often 46.1 µM), for the others: at the highest dose activity, negative = less viability, most hits filed as cytotoxic; hit rate 1.6% among 360,000; HT-1080-NT fibrosarcoma viability, CellTiter-Glo ATP luminescence, 48 h;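 also: NT is the 2HG producing partner of a matched IDH1 knockdown line; potency is read from the fitted curve at half-maximal effect; 0% = DMSO-treated cells and -100% = media-only wells without cells; nearly all actives have a fitted effect of over 55% in size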
#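 Luminescent CellTiter-Glo readout after 48 hours of compound exposure at 37 degrees C defined viability of HT-1080-NT cells. Activity was normalized to DMSO wells and cell-free media wells; concentration-response curves were fitted and assigned curve classes.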
# DT40 TDP1 CPT = DT40-hTDP1 cell growth loss with CPT | chicken DT40 Tdp1-/-;hTDP1 cells + 20 nM CPT, ATP luminescence, 48 h | Potency, µM (titrated, usually from 46.2 µM), for inactives: at the highest dose activity change, negative = growth inhibition, actives largely listed as inhibitors | hit rate 12% among 420,000; also: potency is read from the fitted curve at half-maximal effect; nearly all actives have a fitted effect of over 55% in size
#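 Cell growth measured by CellTiter-Glo luminescence after a minimum 48 h, 37 C compound exposure with 20 nM CPT in Tdp1-knockout DT40 cells stably expressing hTDP1, seeded 400/well; qHTS titration format.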
# HT1080 IDH1KD tx = toxicity to HT-1080 IDH1 knockdown cells (counter line); HT-1080 IDH1 knockdown viability, ATP luminescence, 48 h; hit rate 2% among 360,000; Potency, µM (doses to about 46.1 µM), for inactives: at the top dose activity, negative = toxicity, most hits filed as cytotoxic;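 also: potency is read from the fitted curve at half-maximal effect; 0% = DMSO wells and -100% = cell-free medium wells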
#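 Knockdown cells (IDH1KD HT-1080) received compounds 2 h after plating at 750 cells/well and were kept 48 h at 37 °C in 5% FBS RPMI. A CellTiter-Glo luminescence read gave % activity for curve fitting.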
# IL1B secr inh = blocks inflammasome-driven IL-1 beta release; hit rate 4.7% among 360,000; activity change, % at 57.5 µM; AID 743279; THP-1 LPS/ATP IL-1B secretion, AlphaLISA, 16 h; stronger effect = lower value; in the data active = activity change below about -50%; inconclusive = mostly about -30% to -49%
#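 THP-1 cells pretreated 1 hr with compounds (up to 57.5 uM final), then stimulated with LPS (250 ng/mL final) plus ATP (1.25 mM final); secreted IL-1B measured by AlphaLISA after 16 hr, decreased signal indicating inhibition.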
# TDP1 cell noCPT = qHTS for Inhibitors of human tyrosyl-DNA phosphodiesterase 1 (TDP1): qHTS in cells in absence of CPT. AID 686978, 2013. Potency, µM (highest dose often 46.2 µM), for the others: at the highest dose activity change, negative = growth inhibition, actives largely listed as inhibitors. DT40 Tdp1-/- hTDP1 cells, no CPT, ATP luminescence, 48 h. hit rate 15% among 420,000; also: potency is read from the fitted curve at half-maximal effect; nearly all actives have a fitted effect of over 55% in size
#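 Luminescent ATP content (CellTiter-Glo) served as the growth readout. Knockout chicken DT40 cells expressing human TDP1 were exposed to compounds without camptothecin for a minimum 48 hr at 37 °C.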
# ELG1 repair inh = blocks ELG1-dependent DNA repair in HEK293T cells; AID 504467; Potency, µM (titrated, usually from 46.1 µM), for the others: top-dose activity change, negative = inhibition, usual class: inhibitors; hit rate 2.3% among 330,000; HEK293T ELG1-luciferase reporter, luminescence, 16 h; DNA damage induced by 5-fluorouridine; also: potency is read from the fitted curve at half-maximal effect; nearly all actives have a fitted effect of over 55% in size
#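 DMSO vehicle served as the neutral condition. Each well held 2,000 cells given 5-fluorouridine plus compound; after 16 hr at 37 °C/5% CO2, ONE-Glo was added and luciferase measured 30 min later.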
# Starred values were filed as active, the others as inactive; ? = inconclusive; nt = no result shown; [ ] = dose if it differs, or a comment. Most compounds without a hit are left out; they make up all but 19% or so of the library. Unless noted, calls follow the shape of the dose curve; as a rule, active = well fitted curve in the direction sought with a large enough effect; inconclusive = small, poorly fitted or top-dose-only effect, or another doubt; inactive = no such curve, though single readings can be large; an effect the other way counts as inactive or inconclusive. Unless noted, % is scaled to controls: 0 for no effect and ±100 for the full control effect.
SMILES,HT1080NT lethal,DT40 TDP1 CPT,HT1080 IDH1KD tx,IL1B secr inh,TDP1 cell noCPT,ELG1 repair inh
O=C(Nc1cc(S(=O)(=O)Nc2ccc(Cl)cc2)ccc1O)c1ccc(S(=O)(=O)N2CCCCCC2)cc1,-29%,?,?,-1,21µM*,?
COc1ccc(CN2CCC(C)(Oc3ccc(C(C)=O)cc3)C2)c2ccccc12 (stereo not given),?,?,?,0,?,nt
CCOC(=O)N1CCN(C(=O)CSc2nc3c([nH]c4ccccc43)c(=O)n2C)CC1,27%,-29%,8%,8,-19%,2.6µM*
O=C(N/N=C1\CC(c2ccccc2)Oc2ccccc21)c1ccc(O)cc1 (stereo not given),-14%,?,-9%,-22,?,18µM*
COc1cc(NC(=O)c2ccno2)cc(C(=O)Nc2cccc(C(F)(F)F)c2)c1,-10%,?,-6%,-6,16µM*,?
Cn1c(=O)oc2cc(S(=O)(=O)N3CCC(C(=O)N4CCN(c5cccc(Cl)c5)CC4)CC3)ccc21,nt,4.1µM*,nt,nt,1.5µM*,nt
O=C(NN=C1c2ccccc2-c2ccccc21)c1ccccn1,?,?,?,-5,?,4%
Cc1ccccc1C(=O)Nc1ccnn1C1CCN(C(C)Cc2ccccc2F)CC1 (stereo not given),-14%,23µM*,-22%,-7,-54%,?
COc1cc(OC)c(C(=O)O/N=C(\N)c2cccc(C)c2)cc1OC,?,21µM*,?,-15,?,13%
CCc1nc2c(OCCOc3ccccc3)cccn2c1N(C)C(=O)C1CC1,10%,16µM*,9%,-7,?,nt
COc1cccc(N2[C@@H](CC(C)=O)c3ccc(/C=C/C(C)=O)cc3S2(=O)=O)c1,10%,5.2µM*,?,-100*,5.2µM*,nt
COc1ccc(CC(=O)Nc2nnc(C(C)(C)C)s2)cc1OC,2%,?,-20%,0,16µM*,?
O=C(Cc1ccccc1)Nc1nc(-c2cccc([N+](=O)[O-])c2)cs1,25%,-19%,23%,-14,?,12%
CC1CCN(S(=O)(=O)c2ccc3c(c2)N(CC(=O)NC(C)C)C(=O)CS3)CC1,nt,0%,nt,nt,-12%,nt
Cc1csc(NC(=O)CSc2nnc(-c3ccoc3C)n2C(C)c2ccccc2)n1 (stereo not given),-27%,?,-26%,-18,?,-25%
CCOC(=O)C1CCN(CC(O)COc2ccc(C(C)(C)CC)cc2)CC1 (stereo not given),8%,16µM*,1%,?,18µM*,-17%
CC(C)(C)OC(=O)N(CCc1ccccc1)Cc1ccccc1OCc1cccc(NC(=O)/C=C/c2ccccc2)c1,5%,9.2µM*,14%,-20,7.3µM*,nt
CC(C)(C)OC(=O)N[C@@H](C(=O)OC(C)(C)C)c1ccc2c(c1)OCO2,2%,?,-10%,-3,?,11%
CSc1cc(C)c(OCC(=O)Nc2c(C)nn(C)c2C)c(C)c1,-6%,15µM*,-4%,0,?,3%
COc1ccc(NC(=O)CCCc2nnc3n(C)c(=O)c4sccc4n23)cc1,8%,-1%,9%,8,-7%,0%
CCn1c(/C=C/c2cccc([N+](=O)[O-])c2)nc2ccccc2c1=O,14%,?,9%,-24,?,0%
O=C(Cc1ccccc1)Nc1nc(-c2ccc(F)c(F)c2)cs1,1%,1.8µM*,0%,-14,?,-5%
CCOC(=O)N1CCC(Nc2c(Nc3cccc(CC)c3)c(=O)c2=O)CC1,-2%[9.24 µM],?,?,36,18µM*,?
Cc1ccc(/C([O-])=C(/C(=S)Nc2ccc(SC(F)F)cc2)[n+]2ccccc2)cc1[N+](=O)[O-],0%,?,3%,0,12µM*,-10%
COc1ccc(CCN(C)C(=O)c2cc(-c3ccc(C)cc3)nc3ccccc23)cc1OC,-5%,?,-11%,-12,?,nt
SMILES,HT1080NT lethal,DT40 TDP1 CPT,HT1080 IDH1KD tx,IL1B secr inh,TDP1 cell noCPT,ELG1 repair inh
O=C(c1cnccn1)N1CCC[C@@]2(CCN(Cc3cc(C(F)(F)F)cc(C(F)(F)F)c3)C2)C1,nt,3%,nt,nt,?,nt
COc1ccc(CCNC(=O)c2ccc3c(c2)c(C)c(C)n3Cc2ccc(F)cc2)c(OC)c1OC,nt,18µM*,nt,nt,23µM*,nt
CCCOc1ccc(F)cc1-c1cc(C(=O)NCCOC)[nH]n1,?,-20%,25%,-1,-26%,nt
COc1cc(-c2nc(-c3ccccc3)c(-c3cccs3)[nH]2)cc(OC)c1OC,0%,16µM*,?,?,23µM*,?
CCCS(=O)(=O)NC(=O)C1(C)CCCN(C(=O)c2cccnc2Oc2ccccc2)C1 (stereo not given),15%,11%,1%,1,-9%,nt
CCCCC(=O)Nc1nc(C)c(-c2csc(Nc3cc(Cl)ccc3OC)n2)s1,-1%,?,-5%,-11,?,?
CCOC(=O)C1=C[C@@H](C(C)C)N(S(=O)(=O)c2ccc([N+](=O)[O-])cc2)[C@H]1c1ccccc1,0%,?,-19%,-1,?,nt
O=S(=O)(Nc1ccc(-n2cnnn2)cc1)c1cccc(F)c1,10%,-12%,8%,-11,-12%,10%
Cc1ccc2c(c1)N(CC(=O)NCC1CCCO1)C(=O)C(C(C)C)O2 (stereo not given),-3%,7%,3%,-6,-31%,-1%
O=C(NNS(=O)(=O)c1ccc([N+](=O)[O-])cc1)c1ccc([N+](=O)[O-])cc1,13%,4%,12%,3,-21%,-9%
OC[C@@H]1[C@@H](c2ccccc2)C(c2ccccc2)=NN1c1ccccc1,4%,?,-1%,7,16µM*,?
Cc1nn(S(=O)(=O)c2ccc(Br)cc2)c(C)c1S(=O)(=O)N1CCCCCC1,nt,-19%,nt,nt,-26%,nt
COc1ccc(N2CSC3=C(C#N)C(c4cccs4)CC(=O)N3C2)cc1 (stereo not given),5%,-1%,-7%,-5,2%,27%
COc1ccccc1CN(C)CC(=O)NC(=O)NC1CCCCC1,0%,?,16%,2,-1%,-2%
CC1(c2ccc(OC(F)F)cc2)NC(=O)N(CC(=O)Nc2ccc3c(c2)OCO3)C1=O (stereo not given),?,16µM*,?,37,?,-5%
Cc1ccc(C(=O)Nc2cnn(-c3ccc(C(=O)NCc4nc(-c5ccccc5)n[nH]4)cc3)c2)c(C)c1,nt,0.92µM*,nt,nt,1.8µM*,nt
CN(Cc1ccccc1)C(=O)c1ccc(NC(=O)Cc2ccc(NC(=O)C3CCN(C(=O)C4CCCC4)CC3)cc2)cc1,-13%,?,-11%,21,?,nt
COc1ccc2ccccc2c1C1NC(=O)NC(C)=C1[N+](=O)[O-] (stereo not given),-23%,-23%,-30%,-8,-6%,-1%
